For 57 compounds, inhibition results are on record in PubChem BioAssay AID1974 (The Scripps Research Institute Molecular Screening Center, 2009).

About 3,200 (1.1%) of roughly 300,000 compounds were called active. This is one part of a sample in which actives are shown more often than they occur.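 The calls were made as follows: active = inhibition above the campaign mean inhibition plus 3 SD (cut at about 35% in these data); inactive = the rest.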

Chain of Glutathione S-transferase omega-1 (Homo sapiens) (P78417 whole entry, looked up): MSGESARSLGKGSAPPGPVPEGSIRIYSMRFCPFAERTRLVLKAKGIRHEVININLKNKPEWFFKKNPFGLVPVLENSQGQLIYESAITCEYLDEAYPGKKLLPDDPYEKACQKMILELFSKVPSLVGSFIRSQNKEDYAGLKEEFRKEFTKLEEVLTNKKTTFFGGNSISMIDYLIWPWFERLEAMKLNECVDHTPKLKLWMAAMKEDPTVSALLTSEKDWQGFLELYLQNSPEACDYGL

The test has as its target Glutathione S-transferase omega-1 (Homo sapiens) (UniProt P78417). Description: inhibitors of recombinant GSTO1, primary screen, counter-screen for RBBP9 inhibitor project, biochemical, fluorescence polarization (AID 1974).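 Also: 0% = GSTO1-1 with DMSO and 100% = wells lacking GSTO1-1 enzyme.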 The following applies: recombinant GSTO1, activity-based probe fluorescence polarization; at 5.96 µM; active compounds read high.
Consider `Cc1nn(CC(=O)Nc2nc3ccccc3s2)c(C)c1[N+](=O)[O-]`, for which the inhibition – broadly, the drop in the measured response relative to a control, in per cent – was 11.3% (inactive).
The value for `COc1ccccc1CCC(=O)OCC(=O)N1CCN(S(=O)(=O)c2ccc(C)cc2C)CC1` was 8.7% (inactive).
With `COc1ccc(CCNC(=O)COC(=O)C2CCCCC2)cc1` the figure was 3.87% (inactive); with `COc1c(O)cc2oc(-c3ccc(O)c(O)c3)cc(=O)c2c1O`, 37% (active); with `CN(CC(=O)NNC(=O)CNC(=O)c1ccccc1Cl)S(=O)(=O)c1ccc(Cl)cc1`, 5.54% (inactive).
With `Cc1ccc([N+](=O)[O-])cc1S(=O)(=O)N1CCCN(C)CC1` the figure was 2.63% (inactive); with `O=C(CCl)NNc1cccc(Cl)n1`, 50.5% (active).
On to `COc1ccc(OC)c(Nc2nc(-c3ccc(O)c(O)c3)cs2)c1`, for which the inhibition was 57.3% (active).
As to `C/C(=N/Nc1ccc(Cl)cc1)c1cnnc(-c2ccccc2)n1`, the inhibition is -2.69% (inactive).
For the compound `Cc1csc2nc(O)c(C(=O)NCCN3CCOCC3)c(=O)n12`, the inhibition is -2.86% (inactive).
As for `CCCC(=O)Nc1ncnc2c1ncn2[C@@H]1O[C@@H]2OP(=O)(O)OC[C@H]2[C@H]1OC(=O)CCC`, the inhibition is -0.48% (inactive).
For `CCn1cc(C(=O)NC2CCCCCC2)c(=O)c2cc(S(=O)(=O)N3CCCCC3)ccc21`, the inhibition is 0.56% (inactive).
Turning to `COc1ccc(C(C(=O)NC2CCCCC2)N(C(=O)CCl)c2ccccc2Cl)cc1` (configuration not stated), the inhibition was 38.1% (active).
`CSc1ccc(NC(=O)/C=C/C(=O)O)cc1`: the inhibition was 0.81% (inactive).
Turning to `CN(C(=O)COC(=O)c1nc(Cl)ccc1Cl)C1CCS(=O)(=O)C1` (configuration not stated), the inhibition is 3.97% (inactive).
The value for `COc1ccc(NC(=O)CSc2nc3ccccc3c(=O)n2C)cc1` was -2.78% (inactive).
`CCCNC(=O)c1onc(CSc2ccc(F)cc2)c1C(=O)NC(C)C`: the inhibition was -6.69% (inactive).
With `CC(C)(C)n1nc(Cc2cccc3ccccc23)c(C#N)c1N` the figure was 26.1% (inactive); with `COCCN1C=C2C(=O)C(C)(OC(=O)C3CCCC3)C(=O)C=C2C=C1c1ccsc1` (configuration not stated), 45.6% (active); with `Cc1ccc(C(=O)N/N=C/c2cccc3ccccc23)cn1`, 0.98% (inactive).
The value for `CCCCN(C1CCS(=O)(=O)C1)S(=O)(=O)c1ccc(C(C)C)cc1` (configuration not stated) was -0.04% (inactive); that for `Cc1ccsc1/C=N/Nc1ccc(Cl)nn1` was -1.2% (inactive); that for `Nc1ccc2nc3c(=O)[nH]c(=S)[nH]c3nc2c1` was 53.3% (active).
Consider `CCCCN1C(N)=NC[C@@H]1Cc1ccccc1`, for which the inhibition is -4.9% (inactive).
For the compound `O=[N+]([O-])c1ccc(Sc2n[nH]c(-c3ccco3)n2)nc1`, the inhibition is 5.75% (inactive).
With `CCOC(=O)N1CCC(c2cc(=O)n(-c3ccccc3)[nH]2)CC1` the figure was 37.3% (active); with `COc1ccc(NC(=O)CN(C)C(=O)c2cc(-c3ccc(C)o3)nc3ccccc23)cc1`, 5.17% (inactive); with `C=CCOc1c(Br)cc(/C=N\n2nnnc2N)cc1OC`, 0.64% (inactive).
The value for `O=C(NCCCN1CCCC1=O)c1ccc(S(=O)(=O)Nc2ccccc2)cc1` was 0.39% (inactive); that for `Cc1cc(OCC(=O)N(C)c2c(N)n(Cc3ccccc3)c(=O)[nH]c2=O)c(C(C)C)cc1Cl` was 0.25% (inactive); that for `C/C(CCC(=O)OC[C@H]1O[C@H](C#Cc2ccccc2)C=C[C@@H]1Oc1ccc(C)cc1)=N\OC[C@@H](O)[C@H]1O[C@@H]2OC(C)(C)O[C@@H]2[C@H]1O` was 3.31% (inactive).
With `CN1CCN(c2ccc(NC(=O)c3ccccc3)cc2)CC1` the figure was 2.04% (inactive); with `CSc1nsc(SCC(=O)Nc2cc(C(=O)O)ccc2C)n1`, -0.11% (inactive).
For the compound `COc1cccc(N2CC(NC(=O)c3ccc4ccccc4c3)CC2=O)c1` (configuration not stated), the inhibition was -0.99% (inactive).
The value for `CCN(CC(=O)Nc1c(F)cccc1F)C(=O)CN1c2cccc3cccc(c23)S1(=O)=O` was 0.89% (inactive); that for `CCC(Oc1ccccc1C)C(=O)Nc1ccc(S(=O)(=O)Nc2cc(C)on2)cc1` (configuration not stated) was -0.82% (inactive); that for `COc1ccc(-c2csc3ncnc(N4CCN(S(=O)(=O)c5cccc(F)c5)CC4)c23)cc1` was -26.4% (inactive).
`O=[N+]([O-])c1ccc(N=Cc2c(O)ccc3ccccc23)cc1`: the inhibition is 37.5% (active).
As for `COc1ccc(Cc2nnc(SCC(=O)N(c3ccccc3)C(C)C)n(N)c2=O)cc1`, the inhibition is -0.68% (inactive).
The value for `O=C(CCCn1c(SCC(=O)c2ccc(F)cc2)nc2ccccc2c1=O)NCc1ccco1` was 5.62% (inactive); that for `Cc1cc(Cl)c(S(=O)(=O)NCC2CCCO2)cc1OCC(N)=O` (configuration not stated) was -0.4% (inactive).
With `COc1ccc(C(CCN(Cc2ccc(OC)c(OC)c2)C(=O)CCl)c2ccccc2)cc1` (configuration not stated) the figure was 87% (active).
In the case of `CC(C)(C)c1ccc(C(=O)NCCn2c(N)c(C#N)c3nc4ccccc4nc32)cc1`, the inhibition was 6.36% (inactive).
The value for `CCc1nnc(NC(=O)CSc2nnc(Cc3ccccc3)n2-c2ccc(OC)cc2)s1` was -0.09% (inactive); that for `COc1ccc(-c2c(NC(=O)c3ccco3)oc3ccc(Cl)cc3c2=O)cc1` was -7.76% (inactive); that for `O=C(CN1C(=O)NC2(CCCC2)C1=O)OCCOc1ccc(F)cc1` was 8.87% (inactive).
The value for `COc1ccc2c(c1)[C@H]1[C@H](CO2)[C@H](c2ccccc2)[C@]2(C)C(=O)Nc3cc(F)c(F)cc3C(=O)N12` was -3.75% (inactive); that for `Cc1ccc(C(=O)N/N=C/c2sc(=O)n(Cc3cccc(C(=O)O)c3)c2Cl)cc1` was 40.4% (active); that for `Cc1c(C)c2ccc(OCC(=O)N3CCC(C(=O)O)CC3)c(C)c2oc1=O` was -1.66% (inactive).
The value for `O=C1CCCN1C(=O)COc1ccc([N+](=O)[O-])cc1` was -4.91% (inactive); that for `CCN(C(=O)COC(=O)c1sccc1C)c1c(N)n(Cc2ccccc2)c(=O)[nH]c1=O` was 13.2% (inactive).
With `CCCCN(CCCC)CCC(O)c1cc2c(Cl)cc(Cl)cc2c2cc(C(F)(F)F)ccc12` (configuration not stated), the inhibition is 7.04% (inactive).
The value for `CCN(CC(=O)Nc1c(F)cccc1F)C(=O)C1CCC1` was 0.37% (inactive); that for `COc1cc(C(=O)NC2CCN(Cc3ccccc3)CC2)cc(Cl)c1OC(C)C` was -0.77% (inactive).
With `O=C(NCCS(=O)(=O)N1CCN(c2ccccc2)CC1)c1ccco1` the figure was 1.82% (inactive).
The value for `O=C(OCC1O[C@@H](OC(=O)c2cc(O)c(O)c(O)c2)[C@@H](OC(=O)c2cc(O)c(O)c(O)c2)[C@@H](OC(=O)c2cc(O)c(O)c(O)c2)[C@@H]1OC(=O)c1cc(O)c(O)c(O)c1)c1cc(O)c(O)c(O)c1` (some centres not stated) was 43.9% (active); that for `O=C(Nc1ccc(S(=O)(=O)Nc2nccs2)cc1)c1cc(=O)[nH]c2ccccc12` was -5.17% (inactive).
